# Like-named read-outs stand apart in the source and are kept apart here.
# Tested on: ULK3
# Details: read-out: apparent Kd, n = 1
substance,measurement,setting,value
Lestaurtinib,potency estimated from few doses,"compound concentrations:100 nM and 1000 nM (sheet 'Lestaurtinib' of Supplementary Table 1),run:Lestaurtinib_02482_R2,Plate:MR011",244 nM
same,potency estimated from few doses,"compound concentrations:100 nM and 1000 nM (sheet 'Lestaurtinib' of Supplementary Table 1),run:Lestaurtinib_02482_R3,Plate:MR011",219 nM
same,potency estimated from few doses,"compound concentrations:100 nM and 1000 nM (sheet 'Lestaurtinib' of Supplementary Table 1),run:Lestaurtinib_02487_R1,Plate:MR012",144 nM
same,potency estimated from few doses,"compound concentrations:100 nM and 1000 nM (sheet 'Lestaurtinib' of Supplementary Table 1),run:Lestaurtinib_02487_R2,Plate:MR012",219 nM
same,potency estimated from few doses,"compound concentrations:100 nM and 1000 nM (sheet 'Lestaurtinib' of Supplementary Table 1),run:Lestaurtinib_02487_R3,Plate:MR012",250 nM
same,potency estimated from few doses,"compound concentrations:100 nM and 1000 nM (sheet 'Lestaurtinib' of Supplementary Table 1),run:Lestaurtinib_02496_R1,Plate:MR013",131 nM
same,potency estimated from few doses,"compound concentrations:100 nM and 1000 nM (sheet 'Lestaurtinib' of Supplementary Table 1),run:Lestaurtinib_02496_R2,Plate:MR013",165 nM
same,potency estimated from few doses,"compound concentrations:100 nM and 1000 nM (sheet 'Lestaurtinib' of Supplementary Table 1),run:Lestaurtinib_02496_R3,Plate:MR013",254 nM
same,potency estimated from few doses,"compound concentrations:100 nM and 1000 nM (sheet 'Lestaurtinib' of Supplementary Table 1),run:Lestaurtinib_02566_R1,Plate:MR014",153 nM
same,potency estimated from few doses,"compound concentrations:100 nM and 1000 nM (sheet 'Lestaurtinib' of Supplementary Table 1),run:Lestaurtinib_02566_R3,Plate:MR014",242 nM
same,potency estimated from few doses,"compound concentrations:100 nM and 1000 nM (sheet 'Lestaurtinib' of Supplementary Table 1),run:Lestaurtinib_02572_R3,Plate:MR015",329 nM
same,potency estimated from few doses,"compound concentrations:100 nM and 1000 nM (sheet 'Lestaurtinib' of Supplementary Table 1),run:Lestaurtinib_02577_R2,Plate:MR016",271 nM
same,potency estimated from few doses,"compound concentrations:100 nM and 1000 nM (sheet 'Lestaurtinib' of Supplementary Table 1),run:Lestaurtinib_02577_R3,Plate:MR016",224 nM
same,potency estimated from few doses,"compound concentrations:100 nM and 1000 nM (sheet 'Lestaurtinib' of Supplementary Table 1),run:Lestaurtinib_02584_R1,Plate:MR017",232 nM
same,potency estimated from few doses,"compound concentrations:100 nM and 1000 nM (sheet 'Lestaurtinib' of Supplementary Table 1),run:Lestaurtinib_02584_R2,Plate:MR017",261 nM
same,potency estimated from few doses,"compound concentrations:100 nM and 1000 nM (sheet 'Lestaurtinib' of Supplementary Table 1),run:Lestaurtinib_02584_R3,Plate:MR017",254 nM
same,potency estimated from few doses,"compound concentrations:100 nM and 1000 nM (sheet 'Lestaurtinib' of Supplementary Table 1),run:Lestaurtinib_02601_R1,Plate:MR018",290 nM
same,potency estimated from few doses,"compound concentrations:100 nM and 1000 nM (sheet 'Lestaurtinib' of Supplementary Table 1),run:Lestaurtinib_02601_R2,Plate:MR018",271 nM
same,potency estimated from few doses,"compound concentrations:100 nM and 1000 nM (sheet 'Lestaurtinib' of Supplementary Table 1),run:Lestaurtinib_02601_R3,Plate:MR018",297 nM
same,potency estimated from few doses,"compound concentrations:100 nM and 1000 nM (sheet 'Lestaurtinib' of Supplementary Table 1),run:Lestaurtinib_02624_R2,Plate:MR020",258 nM
same,potency estimated from few doses,"compound concentrations:100 nM and 1000 nM (sheet 'Lestaurtinib' of Supplementary Table 1),run:Lestaurtinib_02624_R3,Plate:MR020",269 nM
same,potency estimated from few doses,"compound concentrations:100 nM and 1000 nM (sheet 'Lestaurtinib' of Supplementary Table 1),run:Lestaurtinib_02724_R1,Plate:MR021",243 nM
same,potency estimated from few doses,"compound concentrations:100 nM and 1000 nM (sheet 'Lestaurtinib' of Supplementary Table 1),run:Lestaurtinib_02724_R2,Plate:MR021",220 nM
same,potency estimated from few doses,"compound concentrations:100 nM and 1000 nM (sheet 'Lestaurtinib' of Supplementary Table 1),run:Lestaurtinib_02741_R1,Plate:MR023",268 nM
same,potency estimated from few doses,"compound concentrations:100 nM and 1000 nM (sheet 'Lestaurtinib' of Supplementary Table 1),run:Lestaurtinib_02748_R1,Plate:MR024",144 nM
same,potency estimated from few doses,"compound concentrations:100 nM and 1000 nM (sheet 'Lestaurtinib' of Supplementary Table 1),run:Lestaurtinib_02748_R2,Plate:MR024",132 nM
same,potency estimated from few doses,"compound concentrations:100 nM and 1000 nM (sheet 'Lestaurtinib' of Supplementary Table 1),run:Lestaurtinib_02752_R1,Plate:MR025",260 nM
same,potency estimated from few doses,"compound concentrations:100 nM and 1000 nM (sheet 'Lestaurtinib' of Supplementary Table 1),run:Lestaurtinib_02765_R1,Plate:MR026",320 nM
same,potency estimated from few doses,"compound concentrations:100 nM and 1000 nM (sheet 'Lestaurtinib' of Supplementary Table 1),run:Lestaurtinib_02765_R3,Plate:MR026",304 nM
same,potency estimated from few doses,"compound concentrations:100 nM and 1000 nM (sheet 'Lestaurtinib' of Supplementary Table 1),run:Lestaurtinib_02768_R1,Plate:MR028",240 nM
same,potency estimated from few doses,"compound concentrations:100 nM and 1000 nM (sheet 'Lestaurtinib' of Supplementary Table 1),run:Lestaurtinib_02768_R3,Plate:MR028",206 nM
same,potency estimated from few doses,"compound concentrations:100 nM and 1000 nM (sheet 'Lestaurtinib' of Supplementary Table 1),run:Lestaurtinib_02802_R3,Plate:MR029",237 nM
same,potency estimated from few doses,"compound concentrations:100 nM and 1000 nM (sheet 'Lestaurtinib' of Supplementary Table 1),run:Lestaurtinib_02896_R2,Plate:MR030",236 nM
same,potency estimated from few doses,"compound concentrations:100 nM and 1000 nM (sheet 'Lestaurtinib' of Supplementary Table 1),run:Lestaurtinib_02896_R3,Plate:MR030",158 nM
same,potency estimated from few doses,"compound concentrations:100 nM and 1000 nM (sheet 'Lestaurtinib' of Supplementary Table 1),run:Lestaurtinib_03172_R1,Plate:MR031",259 nM
same,potency estimated from few doses,"compound concentrations:100 nM and 1000 nM (sheet 'Lestaurtinib' of Supplementary Table 1),run:Lestaurtinib_03252_R1,Plate:MR032",261 nM
same,potency estimated from few doses,"compound concentrations:100 nM and 1000 nM (sheet 'Lestaurtinib' of Supplementary Table 1),run:Lestaurtinib_03260_R1,Plate:MR033",314 nM
